The results in this text go back to PubChem BioAssay (Tox21).

Assay [1] can be described thus: qHTS assay to identify aromatase inhibitors - cell viability counter screen (AID 743084).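 Further: cells stimulated with testosterone during compound exposure; nearly all actives have a fitted effect of over 55% in size.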 Further: potency means the concentration at half of the fitted maximal effect. Background: Quantitative high-throughput screening tests each substance at several concentrations.
In assay [2] the target is Aryl hydrocarbon receptor (Homo sapiens) (UniProt P35869). As to the kind of experiment: qHTS assay to identify small molecule that activate the aryl hydrocarbon receptor (AhR) signaling pathway (AID 743085). Further: nearly all actives have a fitted effect of over 15% in size. Further: potency means the concentration at half of the fitted maximal effect.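 On activation: HG2L7.5c1 human HepG2 liver cells with stably integrated DRE-driven firefly reporter; series mostly up to about 70 µM.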 In short, it runs like this: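 Reporter assay in engineered HepG2 line HG2L7.5c1, whose plasmid carries twenty dioxin responsive elements upstream of firefly luciferase. Treatment lasted 24 h at 37C; ONE-Glo luminescence gauged induction.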
Sequence of Aryl hydrocarbon receptor (Homo sapiens) (P35869 whole entry, looked up): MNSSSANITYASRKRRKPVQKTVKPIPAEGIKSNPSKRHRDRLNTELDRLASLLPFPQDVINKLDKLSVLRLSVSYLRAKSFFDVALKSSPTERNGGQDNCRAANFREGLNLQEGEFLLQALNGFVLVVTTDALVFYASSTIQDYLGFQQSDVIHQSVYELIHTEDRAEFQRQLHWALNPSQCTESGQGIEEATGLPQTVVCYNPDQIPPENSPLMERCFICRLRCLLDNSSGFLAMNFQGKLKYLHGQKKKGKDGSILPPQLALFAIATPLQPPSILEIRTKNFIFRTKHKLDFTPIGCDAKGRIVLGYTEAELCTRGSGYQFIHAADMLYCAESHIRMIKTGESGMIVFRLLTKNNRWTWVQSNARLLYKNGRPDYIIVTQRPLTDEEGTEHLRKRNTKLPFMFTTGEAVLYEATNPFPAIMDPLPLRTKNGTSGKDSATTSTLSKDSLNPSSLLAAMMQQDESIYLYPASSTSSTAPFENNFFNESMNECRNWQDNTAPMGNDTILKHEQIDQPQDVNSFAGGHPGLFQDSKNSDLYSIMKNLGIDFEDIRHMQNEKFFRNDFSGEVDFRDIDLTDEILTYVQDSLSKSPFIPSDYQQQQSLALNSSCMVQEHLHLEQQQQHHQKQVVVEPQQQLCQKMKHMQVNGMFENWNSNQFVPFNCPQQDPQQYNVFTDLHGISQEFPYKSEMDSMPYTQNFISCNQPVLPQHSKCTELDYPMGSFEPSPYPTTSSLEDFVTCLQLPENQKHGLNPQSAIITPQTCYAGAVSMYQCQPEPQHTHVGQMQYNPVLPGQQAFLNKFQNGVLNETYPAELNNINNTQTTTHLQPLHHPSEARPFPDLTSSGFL

Assay [3] can be described thus: qHTS assay to identify small molecule antagonists of the peroxisome proliferator-activated receptor gamma (PPARg) signaling pathway - cell viability counter screen (AID 743194). Further: nearly all actives have a fitted effect of over 55% in size. Further: potency means the concentration at half of the fitted maximal effect. In short, it runs like this: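 Viability was measured as CellTiter-Glo luminescence in GeneBLAzer PPARg UAS-bla HEK293H cells. These cells had been exposed 17 h at 37 C to compounds together with rosiglitazone at 50 nM final, with the beta-lactamase readout taken in the same wells.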

Assay [4] in a line: qHTS assay for small molecule activators of the heat shock response signaling pathway - cell viability counter screen (AID 743209). Further: nearly all actives have a fitted effect of over 50% in size. Further: potency means the concentration at half of the fitted maximal effect. The gist of the method:
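First, HSE-bla HeLa cells were seeded at 1500 cells/well and kept overnight at 37 C. Next, compounds were pinned in and incubated 5 h. After the FRET substrate step, CellTiter-Glo was added and luminescence read 30 min later.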

A short description of assay [5]: qHTS assay for small molecule activators of the heat shock response signaling pathway (AID 743210; active means well fitted activation curve with a large enough effect in the signal ratio in the repeat runs, with a control signal flat, not every such curve was filed as active; the % refers to the signal ratio;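 further: HeLa cells with beta-lactamase reporter driven by heat shock elements; series mostly up to about 63 µM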). The gist of the method: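 HeLa HSE-bla cells, overnight plating; cpd in DMSO 5 h, 37 C; LiveBLAzer B/G FRET substrate 2.5 h RT; fluorescence intensity read.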
Assay [6] is described as follows: qHTS assay to identify small molecule agonists of the peroxisome proliferator-activated receptor delta (PPARd) signaling pathway - cell viability counter screen (AID 743211). Further: nearly all actives have a fitted effect of over 55% in size. Further: potency means the concentration at half of the fitted maximal effect. In short, it runs like this: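 Multiplexed format: after the 2 h room-temperature LiveBLAzer B/G FRET step, CellTiter-Glo was added to the same wells. Luminescence after 30 min gave cell viability; compound exposure was 17 h at 37C.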

The nature of assay [7]: qHTS assay to identify small molecule antagonists of the peroxisome proliferator-activated receptor delta (PPARd) signaling pathway - cell viability counter screen (AID 743213). Further: nearly all actives have a fitted effect of over 50% in size. Further: potency means the concentration at half of the fitted maximal effect. The gist of the method:
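Agonist-stimulated (L165041, 300 nM final) HEK293H PPARd UAS-bla cells are exposed to compounds for 17 h at 37 C, and ATP-based luminescence (CellTiter-Glo) from the same wells reports cytotoxicity.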

Assay [8] can be described thus: qHTS assay to identify small molecule antagonists of the farnesoid-X-receptor (FXR) signaling pathway - cell viability counter screen (AID 743221; active means well fitted cell-killing curve with a large enough effect in the repeat runs, not every such curve was filed as active; further: nearly all actives have a fitted effect of over 50% in size; further: potency means the concentration at half of the fitted maximal effect). In short, it runs like this: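 CellTiter-Glo, 30 min RT, luminescence; same wells as the LiveBLAzer FRET read. Cells: FXR-UAS-bla HEK 293T. Treatment: compound with chenodeoxycholic acid 50 uM final, 16 h at 37 C.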
The target of assay [9] is Vitamin D3 receptor (Homo sapiens) (UniProt P11473). As to the kind of experiment: qHTS assay to identify small molecule agonists of the vitamin D receptor (VDR) signaling pathway (AID 743222; calls by dose curve; further: potency means the concentration at half of the fitted maximal effect). In short, it runs like this: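 Quantitative HTS agonist-mode screen: compounds in DMSO were pin-transferred onto VDR-bla cells and incubated 16 h at 37C, 5% CO2. Reporter activity was detected with LiveBLAzer B/G FRET substrate after 2 h at room temperature.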
Sequence of Vitamin D3 receptor (Homo sapiens) (P11473 whole entry, looked up): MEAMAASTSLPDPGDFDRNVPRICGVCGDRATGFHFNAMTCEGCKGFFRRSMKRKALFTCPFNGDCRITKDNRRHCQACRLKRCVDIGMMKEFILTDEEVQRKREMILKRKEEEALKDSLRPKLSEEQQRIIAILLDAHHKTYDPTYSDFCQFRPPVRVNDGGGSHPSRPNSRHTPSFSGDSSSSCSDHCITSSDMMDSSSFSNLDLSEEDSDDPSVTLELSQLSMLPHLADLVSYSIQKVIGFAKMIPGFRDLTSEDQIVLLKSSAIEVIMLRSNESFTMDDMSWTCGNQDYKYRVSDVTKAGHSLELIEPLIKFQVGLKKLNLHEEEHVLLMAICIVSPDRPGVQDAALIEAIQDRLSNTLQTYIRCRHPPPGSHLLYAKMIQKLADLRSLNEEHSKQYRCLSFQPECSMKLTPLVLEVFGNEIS

The target is the same in assay [10]. Briefly: qHTS assay to identify small molecule antagonists of the vitamin D receptor (VDR) signaling pathway (AID 743223; active means well fitted inhibition curve with a large enough effect in the signal ratio in the repeat runs, not every such curve was filed as active; the % refers to the signal ratio). In short, it runs like this: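 After VDR-bla cells are plated and left 4 h at 37C, DMSO-dissolved compounds and 3 nM (final) calcitriol agonist are added. Incubation continues 16 h at 37C; FRET beta-lactamase substrate then develops 2 h at room temperature.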

The target of assay [11] is Peroxisome proliferator-activated receptor gamma (Homo sapiens) (UniProt P37231). As to the kind of experiment: qHTS assay to identify small molecule agonists of the peroxisome proliferator-activated receptor gamma (PPARg) signaling pathway (AID 743094; active means well fitted activation curve with a large enough effect in the signal ratio in the repeat runs, not every such curve was filed as active; the % refers to the signal ratio; further: potency means the concentration at half of the fitted maximal effect). The gist of the method:
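Quantitative HTS agonist mode: stable HEK293H line with UAS-beta-lactamase reporter under PPARg control, 17 h compound exposure at 37C, fluorescence after 1 h FRET substrate loading at room temperature.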

Assay [12] in a line: qHTS assay for small molecule agonists of the antioxidant response element (ARE) signaling pathway (AID 743202; active means well fitted activation curve with a large enough effect in the signal ratio in the repeat runs, not every such curve was filed as active; the % refers to the signal ratio; further: potency means the concentration at half of the fitted maximal effect). The gist of the method:
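Quantitative high-throughput format in HepG2 cells bearing an integrated ARE-beta-lactamase reporter. Compound exposure lasted 16 h at 37 C, and fluorescence was read 2 h after adding LiveBLAzer B/G substrate at room temperature.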

Assay [13] addresses Peroxisome proliferator-activated receptor delta (Homo sapiens) (UniProt Q03181). As to the kind of experiment: qHTS assay to identify small molecule agonists of the peroxisome proliferator-activated receptor delta (PPARd) signaling pathway (AID 743212; calls by dose curve). The gist of the method:
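HEK293H PPARd-bla cells; 5 h preincubation 37 C/5% CO2; compound (DMSO) 37 C; LiveBLAzer B/G FRET substrate 2 h RT; fluorescence intensity.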

The target is the same in assay [14]. Briefly: qHTS assay to identify small molecule antagonists of the peroxisome proliferator-activated receptor delta (PPARd) signaling pathway (AID 743215; active means well fitted inhibition curve with a large enough effect in the signal ratio in the repeat runs, not every such curve was filed as active; the % refers to the signal ratio; further: potency means the concentration at half of the fitted maximal effect). In short, it runs like this:
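Inhibition of L165041-driven (300 nM final) PPARd signaling is scored in HEK293H UAS-bla cells. Exposure lasts 17 h at 37 C; beta-lactamase activity is then read by FRET substrate fluorescence after 2 h at room temperature.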

The target of assay [15] is Peroxisome proliferator-activated receptor gamma (Homo sapiens) (UniProt P37231). As to the kind of experiment: qHTS assay to identify small molecule antagonists of the peroxisome proliferator-activated receptor gamma (PPARg) signaling pathway (AID 743191; calls by dose curve; further: nearly all actives have a fitted effect of over 30% in size; further: potency means the concentration at half of the fitted maximal effect). The gist of the method: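 Beta-lactamase reporter under UAS control in HEK293H PPARg-bla cells; compound treatment 17 h at 37C. Read-out: fluorescence intensity after 1 h room-temperature incubation with LiveBLAzer B/G FRET substrate.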
Sequence of Peroxisome proliferator-activated receptor gamma (Homo sapiens) (P37231 whole entry, looked up): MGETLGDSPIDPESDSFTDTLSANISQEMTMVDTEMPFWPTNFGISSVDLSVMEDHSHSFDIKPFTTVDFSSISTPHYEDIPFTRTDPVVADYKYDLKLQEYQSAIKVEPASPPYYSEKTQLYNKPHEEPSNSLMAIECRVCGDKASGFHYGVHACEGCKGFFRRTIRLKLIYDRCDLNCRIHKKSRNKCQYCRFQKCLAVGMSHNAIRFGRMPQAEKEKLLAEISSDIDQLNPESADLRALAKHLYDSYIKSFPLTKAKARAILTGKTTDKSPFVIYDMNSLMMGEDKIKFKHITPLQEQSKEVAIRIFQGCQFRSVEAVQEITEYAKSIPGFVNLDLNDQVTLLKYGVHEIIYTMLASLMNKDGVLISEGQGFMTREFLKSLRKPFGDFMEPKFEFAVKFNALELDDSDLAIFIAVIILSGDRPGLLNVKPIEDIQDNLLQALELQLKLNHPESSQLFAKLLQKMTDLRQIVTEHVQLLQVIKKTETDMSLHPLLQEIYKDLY

Assay [16] in a line: qHTS assay for small molecule agonists of the antioxidant response element (ARE) signaling pathway - cell viability counter screen (AID 743203; calls by dose curve; further: nearly all actives have a fitted effect of over 55% in size; further: potency means the concentration at half of the fitted maximal effect). The gist of the method:
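Seeded at 2,000 cells/well, ARE-bla HepG2 cells were incubated 5 hrs before compound addition. After 16 hrs of treatment at 37C with 5% CO2, CellTiter-Glo reagent was added and luminescence read 30 min later.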

The target in assay [17] is Bile acid receptor (Homo sapiens) (UniProt Q96RI1). As to the kind of experiment: qHTS assay to identify small molecule antagonists of the farnesoid-X-receptor (FXR) signaling pathway (AID 743217; active means well fitted inhibition curve with a large enough effect in the signal ratio in the repeat runs, not every such curve was filed as active; the % refers to the signal ratio; further: potency means the concentration at half of the fitted maximal effect). The gist of the method:
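Antagonist mode against 50 uM (final) chenodeoxycholic acid stimulation in FXR-bla HEK 293T cells, 16 h at 37 °C. Inhibition detected as reduced beta-lactamase activity via LiveBLAzer B/G FRET fluorescence after 2 h at room temperature.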

Assay [18] in a line: qHTS assay to identify small molecule agonists of the farnesoid-X-receptor (FXR) signaling pathway - cell viability counter screen (AID 743218). Further: nearly all actives have a fitted effect of over 45% in size. Further: potency means the concentration at half of the fitted maximal effect. In short, it runs like this:
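Cytotoxicity counter-screen run in parallel, same wells: FXR-UAS-bla HEK 293T cells dosed 16 h at 37 C, viability read by CellTiter-Glo luminescence after 30 min at room temperature.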

Assay [19] addresses Bile acid receptor (Homo sapiens) (UniProt Q96RI1). As to the kind of experiment: qHTS assay to identify small molecule agonists of the farnesoid-X-receptor (FXR) signaling pathway (AID 743220; active means well fitted activation curve with a large enough effect in the signal ratio in the repeat runs, not every such curve was filed as active; the % refers to the signal ratio; further: potency means the concentration at half of the fitted maximal effect). In short, it runs like this: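 Beta-lactamase reporter under UAS control in GeneBLAzer FXR HEK 293T cells (5000/well) measured with LiveBLAzer FRET substrate after 2 h at room temperature. Compound exposure lasted 16 h at 37C.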

Assay [20] in a line: qHTS assay to identify small molecule that activate the aryl hydrocarbon receptor (AhR) signaling pathway - cell viability counter screen (AID 743086). Further: nearly all actives have a fitted effect of over 45% in size. Further: potency means the concentration at half of the fitted maximal effect. The gist of the method:
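Cytotoxicity counter screen: CellTiter-Fluor signal (30 min, 37 C) in 4000 HepG2 cells/well carrying the DRE-luciferase reporter, following 24 h compound exposure at 37 C.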

Results filed as inconclusive are left out. Calls of active or inactive are those of the source. Unless noted, the call rests on the fitted dose curve; in most records, active means well fitted curve in the direction sought with a large enough effect in the repeat runs; inconclusive means weak or mixed curves; inactive means no such curve, though single readings can be large; an effect the other way counts as inactive or inconclusive.

Sequence of Bile acid receptor (Homo sapiens) (Q96RI1 whole entry, looked up): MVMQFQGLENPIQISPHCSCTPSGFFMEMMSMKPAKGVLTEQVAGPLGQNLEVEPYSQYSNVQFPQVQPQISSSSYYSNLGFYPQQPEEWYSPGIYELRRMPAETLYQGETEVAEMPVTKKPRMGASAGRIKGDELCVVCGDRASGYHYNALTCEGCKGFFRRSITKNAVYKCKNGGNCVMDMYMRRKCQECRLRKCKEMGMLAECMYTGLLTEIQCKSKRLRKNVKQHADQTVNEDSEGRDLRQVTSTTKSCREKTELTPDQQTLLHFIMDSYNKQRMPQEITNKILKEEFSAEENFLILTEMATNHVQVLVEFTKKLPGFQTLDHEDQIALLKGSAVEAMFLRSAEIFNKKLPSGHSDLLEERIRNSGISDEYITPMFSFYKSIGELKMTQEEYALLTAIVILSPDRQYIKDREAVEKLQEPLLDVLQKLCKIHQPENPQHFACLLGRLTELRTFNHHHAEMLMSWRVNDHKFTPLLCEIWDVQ
Sequence of Peroxisome proliferator-activated receptor delta (Homo sapiens) (Q03181 whole entry, looked up): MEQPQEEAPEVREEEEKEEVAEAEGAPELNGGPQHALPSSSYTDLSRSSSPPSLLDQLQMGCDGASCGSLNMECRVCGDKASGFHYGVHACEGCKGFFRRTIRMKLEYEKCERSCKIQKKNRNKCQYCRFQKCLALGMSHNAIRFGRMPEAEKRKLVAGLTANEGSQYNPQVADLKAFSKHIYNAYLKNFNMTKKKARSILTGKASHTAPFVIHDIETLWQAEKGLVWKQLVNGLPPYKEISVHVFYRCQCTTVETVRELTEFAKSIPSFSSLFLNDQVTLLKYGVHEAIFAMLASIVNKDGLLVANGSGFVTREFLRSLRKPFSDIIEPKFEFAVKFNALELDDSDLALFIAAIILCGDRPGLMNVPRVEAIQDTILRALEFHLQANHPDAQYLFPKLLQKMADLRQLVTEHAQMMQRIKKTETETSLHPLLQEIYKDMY

For the compound `Oc1ccc(-c2ccc(O)cc2)cc1`, the Potency result in [1], in [2], in [3], in assay [4], in assay [5] and in assay [6] was “inactive” throughout. Also, the Potency entry in [7], in assay [8], in [9] and in [10] was “inactive” in each case.
Regarding `CCCC(CC)CCCCCCCN` (stereo unspecified), the Potency result in [1], in [2], in assay [11], in assay [12], in assay [4] and in [6] was “inactive” each time. In addition, the Potency result in [7], in [14], in assay [9] and in [10] was “inactive” in each case. Besides, in [13], the compound was classed as inactive.
With `CCOC(=O)[C@@](C)(N)Cc1ccc(O)c(O)c1`, the Potency entry in assay [1], in [2], in [11], in assay [15], in assay [3] and in assay [16] was “inactive” throughout. Also, the Potency result in assay [4], in assay [5], in assay [6], in assay [7], in assay [17] and in assay [18] was “inactive” in each case. The Potency entry in assay [19], in [8], in assay [9] and in [10] was “inactive” each time. Moreover, in assay [13], the result was inactive.
For the compound `CCN(CC)CCNc1ccc(CO)c2sc3ccccc3c(=O)c12`, the Potency result in assay [1], in [4], in assay [5], in assay [19] and in [9] was “inactive” each time. Also, the Potency is 0.531 µM (active) in [2]; 6.68 µM (active) in [16]; 18.8 µM (active) in [6]; 13.3 µM (active) in assay [7]; 23.7 µM (active) in assay [14]. Further, in [13], the result was inactive.
As to `O=C(O)CC(=O)O`, the Potency result in assay [1], in [2], in [11], in [15], in assay [3] and in assay [16] was “inactive” each time. Besides, the Potency entry in assay [4], in assay [5], in assay [6], in [7], in assay [14] and in assay [18] was “inactive” each time. Also, the Potency entry in assay [8], in assay [9] and in assay [10] was “inactive” throughout. Besides, in assay [13], the call was inactive.
For `Nc1ncnc2c1ncn2[C@@H]1O[C@H](COP(=O)(O)O)[C@@H](O)[C@H]1O`, the Potency result in assay [1], in [2], in assay [11], in assay [15], in [3] and in assay [12] was “inactive” each time. In addition, the Potency entry in [16], in [4], in [5], in assay [14], in [9] and in assay [10] was “inactive” each time. Further, the results for the Potency in assay [6], in [7] and in [8] were 10.6 µM (active), 11.9 µM (active) and 13.3 µM (active), respectively. Besides, the call in [13] was inactive.
Consider `Cc1ccc(N)cc1O`, for which the Potency was 15.7 µM (active) in [2], 61.1 µM (active) in assay [20] and 49 µM (active) in assay [15]. Besides, the Potency entry in assay [3], in [16], in [5], in assay [7] and in [8] was “inactive” throughout.
Take `c1cc(OCC2CO2)cc(OCC2CO2)c1` (stereo unspecified): the Potency was 48.2 µM (active) in [1] and 30.4 µM (active) in assay [12]. Also, the Potency entry in assay [3], in [16], in [4], in assay [17], in [18] and in assay [8] was “inactive” throughout. The Potency entry in [9] was “inactive”. The compound was classed as inactive in [13].
Take `CCOC(=O)C1=C(C)NC(C)=C(C(=O)OCC)C1c1ccccc1/C=C/C(=O)OC(C)(C)C`: the Potency entry in assay [1] and in assay [3] was “inactive” in each case. Moreover, the Potency in assay [11] was 9.52 µM (active); in assay [7], 18.8 µM (active); in assay [19], 33.5 µM (active); in assay [9], 29.8 µM (active).
As to `Clc1ccc(C(Cn2ccnc2)OCc2c(Cl)cccc2Cl)c(Cl)c1` (stereo unspecified), the Potency entry in assay [1], in assay [11] and in [9] was “inactive” throughout. Further, the Potency in [6] is 26.6 µM (active); in assay [17] it was 21.1 µM (active); in [18], 21.1 µM (active); in [19] it was 10.6 µM (active); in [8], 26.6 µM (active).
Take `CNCC[C@H](Oc1cccc2ccccc12)c1cccs1`: the Potency is 11.9 µM (active) in assay [2]; 11.9 µM (active) in [3]; 6.68 µM (active) in assay [16]; 29.8 µM (active) in assay [4]; 6.68 µM (active) in [6]; 5.31 µM (active) in [7]. Further, in assay [8], the Potency is 11.9 µM (active). Also, in assay [20], the Potency entry is “inactive”.
Regarding `C[C@@]12C(=O)OC(=O)[C@]1(C)C1CCC2O1`, the Potency in [1] was 3.59 µM (active); in assay [20], 0.569 µM (active); in assay [16] it was 4.22 µM (active); in [7] it was 8.41 µM (active); in [8], 13.3 µM (active). Also, the Potency result in assay [3], in assay [4] and in assay [5] was “inactive” each time.
With `CC(C)(c1cc(Br)c(OCCO)c(Br)c1)c1cc(Br)c(OCCO)c(Br)c1`, the Potency entry in assay [1], in assay [20], in [11] and in assay [19] was “inactive” in each case. Further, the Potency is 17 µM (active) in assay [3]; 18.9 µM (active) in [16]; 17 µM (active) in assay [4]; 15.1 µM (active) in assay [6]; 42.7 µM (active) in [7]; 19.1 µM (active) in assay [18].
Consider `Cc1c(-c2ccc(O)cc2)n(Cc2ccc(OCCN3CCCCCC3)cc2)c2ccc(O)cc12`, for which the Potency entry in assay [1] and in assay [4] was “inactive” each time. Moreover, the Potency is 29.8 µM (active) in [3]; 26.6 µM (active) in assay [6]; 26.6 µM (active) in assay [7]; 29.8 µM (active) in [18]; 29.8 µM (active) in [8].
